Assay [1] can be described thus: Nuclear factor erythroid 2-related factor 2/antioxidant responsive element (Nrf2/ARE) small molecule agonists: luciferase reporter gene qHTS assay in human keratinocytes (AID 1919969). Further: nearly all actives have a fitted effect of over 35% in size. Further: potency means the concentration at half of the fitted maximal effect. In general terms: In a reporter assay the amount or activity of a reporter protein is the signal.
For assay [2], the target named is Gonadotropin-releasing hormone receptor (Homo sapiens) (UniProt P30968). The experiment in a line: Human gonadotropin-releasing hormone receptor (GnRHR) small molecule agonists, calcium flux assay in GnRHR-HEK293 cells (AID 1920063). Further: nearly all actives have a fitted effect of over 35% in size. In outline: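 Agonist mode: compounds at 15 concentrations, in triplicate, went onto calcium dye-loaded GnRHR-HEK293 cells. Intracellular calcium was then followed as 480/540 nm fluorescence at 1 s intervals over 3 min.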
Sequence of Gonadotropin-releasing hormone receptor (Homo sapiens) (P30968 whole entry, looked up): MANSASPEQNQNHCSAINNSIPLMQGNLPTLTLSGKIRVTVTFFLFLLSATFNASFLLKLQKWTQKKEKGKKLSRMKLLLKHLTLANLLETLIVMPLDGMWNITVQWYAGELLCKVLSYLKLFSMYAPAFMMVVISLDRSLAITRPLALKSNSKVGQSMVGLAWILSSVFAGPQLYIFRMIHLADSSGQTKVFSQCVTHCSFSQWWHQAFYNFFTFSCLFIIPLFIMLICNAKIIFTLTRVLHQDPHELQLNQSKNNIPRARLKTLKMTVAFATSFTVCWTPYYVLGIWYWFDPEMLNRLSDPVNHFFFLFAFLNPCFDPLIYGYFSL

The target in assay [3] is KiSS-1 receptor (Homo sapiens) (UniProt Q969F8). The experiment in a line: Human kisspeptin (KISS1R) small molecule agonists, calcium flux assay in KISS1R-HEK293 cells (AID 1920064; active means well fitted activation curve with a large enough effect in the repeat runs). In outline:
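Agonist mode: intracellular calcium rise tracked at 1 s intervals over 3 min (480/540 nm) immediately after compound addition to dye-loaded KISS1R-HEK293 stable cells. Each compound tested at 15 concentrations in triplicate.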
(In general: Calcium flux is commonly read through the fluorescence of an indicator in the cells.)

A short description of assay [4]: G protein-coupled receptor (GPCR) small molecule agonists, calcium flux assay: HEK293 wild type cell line counter screen (AID 1920065). In outline:
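Calcium flux counter screen: compound added in agonist mode at 15 concentrations in triplicate to dye-loaded parental HEK293 cells. Fluorescence (480/540) read kinetically for 3 min; ATP served as positive control.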

Assay [5] in a line: p53 small molecule agonists, cell-based qHTS assay with human liver microsomes (AID 1963577). In outline: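 p53RE-bla reporter cells were pre-incubated 5 h at 37 C, then treated with compounds plus human liver microsomes (0.5 mg/mL final) and NADPH (0.5 mg/mL final) for 16 h at 37 C. Beta-lactamase activity was read by LiveBLAzer fluorescence after 2 h at room temperature.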
On the technique in general: qHTS replaces the single test concentration by a dilution series.

A short description of assay [6]: p53 small molecule agonists, cell-based qHTS assay with rat liver microsomes (AID 1963578). In outline: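 p53RE-bla cells were exposed to compounds together with rat liver microsomes (0.5 mg/mL final) and NADPH (0.5 mg/mL final) for 16 h at 37 C, then read by LiveBLAzer beta-lactamase fluorescence after 2 h at room temperature.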
Assay [7] in a line: p53 small molecule agonists, cell-based qHTS assay with rat liver microsomes: qHTS cell viability counter screen (AID 1963580). Further: nearly all actives have a fitted effect of over 45% in size. In outline:
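Cytotoxicity counter screen: intracellular ATP measured by CellTiter-Glo luminescence in the same wells as the beta-lactamase reporter read, on HCT-116 p53RE-bla cells exposed 16 h at 37 C to compounds with rat liver microsomes and NADPH, each 0.5 mg/mL final.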

The nature of assay [8]: p53 small molecule agonists, cell-based qHTS assay: qHTS cell viability counter screen (AID 1963581). Further: nearly all actives have a fitted effect of over 45% in size. In short, it runs like this:
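Counter screen read by CellTiter-Glo luminescence (ATP content, 30 min at room temperature), run in the same wells as the beta-lactamase reporter read. HCT-116 p53RE-bla cells saw compounds for 16 h at 37 C.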

Assay [9] in a line: p53 small molecule agonists, cell-based qHTS assay (AID 1963582; active means well fitted activation curve with a large enough effect in the signal ratio in the repeat runs, not every such curve was filed as active; the % refers to the signal ratio). In short, it runs like this:
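Read-out is beta-lactamase FRET fluorescence after 2 h at room temperature with LiveBLAzer B/G substrate. p53 response element-bla cells were treated 16 h at 37 C with compounds in DMSO, added 5 h after seeding.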

The target in assay [10] is 5-hydroxytryptamine receptor 2A (Homo sapiens) (UniProt P28223). The experiment in a line: 5-hydroxytryptamine receptor 2A (HTR2A) small molecule antagonists, cell-based qHTS assay (AID 1963586). Further: nearly all actives have a fitted effect of over 45% in size. In outline:
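CHO cells stably expressing human HTR2A were plated for 18 h at 37 C, then loaded with calcium dye for 1 h. Compounds were preincubated 5 min at room temperature before DOI (4 nM solution) was added. Kinetic fluorescence was read for 3 min.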

Assay [11] has the same target. The experiment in a line: 5-hydroxytryptamine receptor 2A (HTR2A) small molecule agonists, cell-based qHTS assay (AID 1963587). Further: nearly all actives have a fitted effect of over 30% in size. Further: potency means the concentration at half of the fitted maximal effect. In outline:
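CHO cells stably expressing human HTR2A, plated 18 h, loaded with calcium dye 1 h at 37 C. Agonist mode: compounds added and intracellular calcium fluorescence recorded kinetically for 2 min at 1 sec intervals.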

The target in assay [12] is Muscarinic acetylcholine receptor M1 (Homo sapiens) (UniProt P11229). The experiment in a line: Cholinergic receptor muscarinic 1 (CHRM1) small molecule antagonists, cell-based qHTS assay (AID 1963588). Further: nearly all actives have a fitted effect of over 40% in size. Further: potency means the concentration at half of the fitted maximal effect. In outline: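 Compounds were tested at 15 concentrations in three independent runs. Dye-loaded CHRM1-CHO cells were exposed 5 min at room temperature before stimulation by acetylcholine added at 50nM. Intracellular calcium was read kinetically on FDSS for 3 min.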
Sequence of Muscarinic acetylcholine receptor M1 (Homo sapiens) (P11229 whole entry, looked up): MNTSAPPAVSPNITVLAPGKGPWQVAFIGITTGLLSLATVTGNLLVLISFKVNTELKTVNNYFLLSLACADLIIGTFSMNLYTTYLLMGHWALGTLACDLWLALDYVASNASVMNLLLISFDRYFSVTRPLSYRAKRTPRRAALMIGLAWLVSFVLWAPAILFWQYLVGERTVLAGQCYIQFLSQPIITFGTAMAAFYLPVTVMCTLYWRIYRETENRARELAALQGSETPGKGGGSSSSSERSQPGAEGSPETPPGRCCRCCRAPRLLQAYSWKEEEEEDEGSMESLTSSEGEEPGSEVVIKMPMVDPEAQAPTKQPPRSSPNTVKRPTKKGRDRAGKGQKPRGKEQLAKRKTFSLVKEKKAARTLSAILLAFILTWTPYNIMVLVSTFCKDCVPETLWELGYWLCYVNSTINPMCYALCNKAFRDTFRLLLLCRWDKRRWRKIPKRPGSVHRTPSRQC

Assay [13] has the same target. The experiment in a line: Cholinergic receptor muscarinic 1 (CHRM1) small molecule agonists, cell-based qHTS assay (AID 1963589). Further: nearly all actives have a fitted effect of over 35% in size. In short, it runs like this: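 Agonist-mode calcium-flux screen: compounds at 15 concentrations, three independent runs, were pin-transferred onto dye-loaded human CHRM1-CHO cells. Fluorescence was then recorded kinetically every second over minutes.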

The nature of assay [14]: cAMP Responsive Elements (CRE) small molecule agonists, cell-based qHTS assay (AID 1963590). In short, it runs like this: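 Agonist mode: compound added to CRE-bla HEK 293T cells (2,000/well, 18 h after plating) for 3 h at 37 C/5% CO2. Reporter activity detected via FRET beta-lactamase substrate, 2 h room-temperature loading.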
A short description of assay [15]: cAMP Responsive Elements (CRE) small molecule antagonists, cell-based qHTS assay (AID 1963591; active means well fitted inhibition curve with a large enough effect in the signal ratio in the repeat runs, not every such curve was filed as active; the % refers to the signal ratio). In short, it runs like this: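 Antagonist mode: compounds are added alongside the adenylyl cyclase activator NKH477 (0.25 uM final) to CRE-bla HEK293T cells for 3 h. LiveBLAzer FRET substrate, 2 h at room temperature, reports bla expression.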
Assay [16] concerns the target Beta-2 adrenergic receptor (Homo sapiens) (UniProt P07550). The experiment in a line: Adrenergic beta2 receptor (ADRB2) small molecule antagonists, cell-based qHTS assay (AID 1963592). Further: nearly all actives have a fitted effect of over 50% in size. Further: potency means the concentration at half of the fitted maximal effect. In outline:
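Assay format: CHO-ADRB2 cells, 18-20hr seeding at 37C/5% CO2, then compound plus 1nM isoproterenol agonist mix for 0.5hr RT. Homogeneous time-resolved fluorescence cAMP detection after 1hr, expressed as 665/615 nm ratio.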

The target in assay [17] is D(2) dopamine receptor (Homo sapiens) (UniProt P14416). The experiment in a line: Dopamine D2 receptor (DRD2) small molecule agonists, cell-based qHTS assay (AID 1963594). Further: nearly all actives have a fitted effect of over 35% in size. In short, it runs like this: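 HEK293 cells stably expressing human DRD2, pre-treated with PDE inhibitor Ro20-1724 (0.1 mM final) and compound 10 min at room temperature, then stimulated with NKH477 (200nM […]) for 30 min. cAMP read by HTRF (665/620 nm).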
Sequence of D(2) dopamine receptor (Homo sapiens) (P14416 whole entry, looked up): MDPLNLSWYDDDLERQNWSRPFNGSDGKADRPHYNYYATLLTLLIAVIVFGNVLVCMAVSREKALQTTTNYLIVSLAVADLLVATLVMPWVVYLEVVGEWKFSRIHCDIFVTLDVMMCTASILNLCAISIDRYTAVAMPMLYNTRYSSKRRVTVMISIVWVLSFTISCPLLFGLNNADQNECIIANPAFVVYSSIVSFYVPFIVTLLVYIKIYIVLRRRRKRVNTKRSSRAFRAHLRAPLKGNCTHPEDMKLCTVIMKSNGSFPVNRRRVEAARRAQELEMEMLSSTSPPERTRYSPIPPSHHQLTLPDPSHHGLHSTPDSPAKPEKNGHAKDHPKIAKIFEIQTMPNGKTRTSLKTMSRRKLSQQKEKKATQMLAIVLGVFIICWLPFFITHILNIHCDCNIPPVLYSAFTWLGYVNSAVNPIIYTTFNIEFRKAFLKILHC

The nature of assay [18]: p53 small molecule agonists, cell-based qHTS assay with human liver microsomes: qHTS cell viability counter screen (AID 1963579). Further: nearly all actives have a fitted effect of over 45% in size. In outline:
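p53RE-bla cells (4,000/well) were pre-incubated 5 h at 37 C, then given compounds in DMSO plus human liver microsomes (0.5 mg/mL final) and NADPH (0.5 mg/mL final) for 16 h at 37 C. Viability was read by CellTiter-Glo luminescence.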

Assay [19] addresses Beta-2 adrenergic receptor (Homo sapiens) (UniProt P07550). The experiment in a line: Adrenergic beta2 receptor (ADRB2) small molecule agonists, cell-based qHTS assay (AID 1963593).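 Further: CHO cells stably overexpressing human ADRB2.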 In outline: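 CHO cells stably over-expressing ADRB2 were plated overnight at 37C, then dosed with compounds plus a stimulation mix containing 100uM IBMX and 25uM Ro-20-1724 for 0.5hr at room temperature. cAMP was measured by HTRF competition, 1hr.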

Assay [20] deals with D(2) dopamine receptor (Homo sapiens) (UniProt P14416). The experiment in a line: Dopamine D2 receptor (DRD2) small molecule antagonists, cell-based qHTS assay (AID 1963595; active means well fitted inhibition curve with a large enough effect in the signal ratio in the repeat runs, with a control signal flat; the % refers to the signal ratio; further: potency means the concentration at half of the fitted maximal effect). In outline: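 HTRF cAMP read-out at 665 and 620 nm emission (340 nm excitation). Antagonist mode: compounds were tested against 12 nM quinpirole in DRD2-HEK293 cells, with 200 nM NKH477 raising cAMP and 0.1 mM Ro20-1724 blocking its breakdown.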

The record followed here is PubChem BioAssay (Tox21).

Results filed as inconclusive are left out. Where a structure was tested more than once in an assay, its records may differ in their call. Calls of active or inactive are those of the source. Unless noted, the call rests on the fitted dose curve.

Sequence of Beta-2 adrenergic receptor (Homo sapiens) (P07550 whole entry, looked up): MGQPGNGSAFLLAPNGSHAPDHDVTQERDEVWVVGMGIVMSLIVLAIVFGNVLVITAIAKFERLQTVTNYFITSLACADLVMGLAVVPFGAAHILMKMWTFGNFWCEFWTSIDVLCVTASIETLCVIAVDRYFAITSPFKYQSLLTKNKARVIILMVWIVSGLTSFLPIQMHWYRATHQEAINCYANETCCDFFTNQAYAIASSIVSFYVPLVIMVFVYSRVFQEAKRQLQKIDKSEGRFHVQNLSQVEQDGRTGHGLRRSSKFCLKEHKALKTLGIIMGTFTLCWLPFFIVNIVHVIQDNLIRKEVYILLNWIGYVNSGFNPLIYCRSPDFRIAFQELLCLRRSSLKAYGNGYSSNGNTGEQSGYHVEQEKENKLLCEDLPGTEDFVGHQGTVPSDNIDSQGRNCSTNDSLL
Sequence of 5-hydroxytryptamine receptor 2A (Homo sapiens) (P28223 whole entry, looked up): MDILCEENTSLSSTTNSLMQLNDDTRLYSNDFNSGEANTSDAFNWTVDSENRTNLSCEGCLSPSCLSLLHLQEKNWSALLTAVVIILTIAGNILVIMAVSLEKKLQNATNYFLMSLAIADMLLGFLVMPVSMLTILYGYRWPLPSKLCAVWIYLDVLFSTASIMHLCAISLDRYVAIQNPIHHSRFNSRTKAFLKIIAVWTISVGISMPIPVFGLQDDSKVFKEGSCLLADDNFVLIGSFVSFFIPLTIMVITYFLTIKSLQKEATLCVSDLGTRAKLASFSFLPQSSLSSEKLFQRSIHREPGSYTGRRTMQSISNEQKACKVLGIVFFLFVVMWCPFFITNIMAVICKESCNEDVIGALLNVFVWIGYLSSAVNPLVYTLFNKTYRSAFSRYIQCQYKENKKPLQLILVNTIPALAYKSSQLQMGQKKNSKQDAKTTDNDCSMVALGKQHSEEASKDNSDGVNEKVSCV
Sequence of KiSS-1 receptor (Homo sapiens) (Q969F8 whole entry, looked up): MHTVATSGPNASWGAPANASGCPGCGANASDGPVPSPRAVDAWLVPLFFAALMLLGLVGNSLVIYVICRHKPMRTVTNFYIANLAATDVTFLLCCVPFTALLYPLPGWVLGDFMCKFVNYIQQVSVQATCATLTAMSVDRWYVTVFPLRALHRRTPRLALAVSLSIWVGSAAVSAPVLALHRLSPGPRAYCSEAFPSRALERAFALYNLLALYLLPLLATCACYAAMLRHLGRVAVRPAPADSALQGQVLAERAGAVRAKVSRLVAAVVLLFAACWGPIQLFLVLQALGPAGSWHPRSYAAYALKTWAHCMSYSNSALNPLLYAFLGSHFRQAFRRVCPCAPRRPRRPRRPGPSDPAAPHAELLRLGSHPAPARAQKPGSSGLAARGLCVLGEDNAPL

Regarding `OCCCCl`, the Potency result in assay [1], in [2], in [3], in assay [4], in assay [5] and in assay [6] was “inactive” in each case. The Potency result in assay [7], in assay [8], in [9], in assay [10], in [11] and in assay [12] was “inactive” throughout. The Potency entry in assay [13], in [14], in [15], in assay [16] and in assay [17] was “inactive” in each case.

Take `CCCO[Si](OCCC)(OCCC)OCCC`: the Potency entry in assay [1], in [2], in [3], in [4], in assay [5] and in assay [6] was “inactive” in each case. Also, the Potency result in [18], in [8], in assay [9], in assay [10], in assay [11] and in [12] was “inactive” in each case. Moreover, the Potency entry in [13], in assay [14], in [15], in assay [19], in [17] and in [20] was “inactive” in each case.

`CC(C)(C)c1ccc(S)cc1`: in [1], the Potency was 48.6 µM (active). The Potency result in assay [2], in assay [3], in assay [4], in [6], in [18] and in assay [7] was “inactive” in each case. For the same compound, the Potency result in assay [8], in assay [9], in [10], in assay [11], in assay [12] and in assay [13] was “inactive” throughout. In addition, the Potency result in assay [14], in [15], in assay [17] and in [20] was “inactive” in each case.

For `CN(C)CCC=C1c2ccccc2CCc2ccccc21`, the Potency result in [1], in [2], in [3], in assay [4], in assay [5] and in [6] was “inactive” throughout. The Potency entry in assay [18], in assay [7], in assay [14], in [15] and in assay [17] was “inactive” throughout. In addition, the Potency in [16] is 24.3 µM (active); in assay [20], 27.3 µM (active).

For the compound `Nc1cc(S(=O)(=O)O)cc2cc(S(=O)(=O)O)cc(O)c12`, the Potency entry in assay [1], in assay [2], in assay [3], in assay [4], in assay [6] and in assay [18] was “inactive” throughout. Moreover, the Potency result in assay [7], in [8], in [10], in assay [11], in assay [12] and in assay [13] was “inactive” in each case. Also, the Potency entry in assay [14], in [15] and in assay [16] was “inactive” each time.

`CCC(C(=O)OCCOCCN(CC)CC)c1ccccc1` (centres undefined): the Potency entry in assay [1], in assay [2], in assay [3], in assay [5], in assay [6] and in assay [18] was “inactive” in each case. Also, the Potency entry in [7], in [8], in [9], in assay [10], in assay [12] and in assay [13] was “inactive” in each case. Also, the Potency entry in assay [14], in assay [15], in assay [19], in assay [17] and in assay [20] was “inactive” throughout. In addition, the Potency in [11] is 2.68 µM (active).

In the case of `COC(=O)C1=C(C)NC(C)=C(C(=O)OCCN(C)Cc2ccccc2)C1c1cccc([N+](=O)[O-])c1` (centres undefined), the Potency entry in assay [1], in [2], in assay [3], in [4], in assay [8] and in assay [11] was “inactive” in each case. The Potency entry in assay [13], in [15], in assay [16], in [17] and in [20] was “inactive” in each case. Besides, in [12], the Potency is 1.32 µM (active) and inactive.

Turning to `Cc1oc(C)c(C(=O)Nc2ccccc2)c1C`, the Potency result in assay [1], in [2], in assay [3], in [4], in [5] and in assay [6] was “inactive” throughout. Further, the Potency entry in assay [7], in assay [8], in [9], in assay [10], in [11] and in [12] was “inactive” in each case. The Potency entry in assay [13], in [14], in assay [15], in [16], in assay [19] and in [17] was “inactive” in each case. Besides, in assay [20], the Potency entry is “inactive”.
